# This is a sample that favours compounds with a hit; in the whole collection about 4.5% have one here.
# ZTA DNA inh: ZTA (EBV) inhibition in EBNA-1 counter-screen | P03206 | ZTA-DNA binding, fluorescence polarization | inhibition, % at 11 µM | hit rate 0.15% among 320,000; in the data active = inhibition above about 33%
# NR3A LBD binder: binders of NR3A ligand-binding domain, primary screen, biophysical, differential scanning fluorimetry, uHTS; Glutamate receptor ionotropic, NMDA 3A (GRIN3A) ligand-binding domain; NR3A LBD differential scanning fluorimetry, Tm shift; 0% = protein alone, 100% = glycine-bound protein; Tm shift relative to glycine control, % at 25 µM; hit rate 2.5% among 340,000; AID 1259313, 2017;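 active = melting temperature shift of at least 10% of the positive control shift, at one fixed dose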
# dFosB activator: activators of delta FosB homodimer, primary screen, biochemical, fluorescence polarization, TAMRA-CDK5 oligo, single point | Protein FosB (Mus musculus), P13346 | purified delta FosB; percent of positive-control signal above neutral wells | activation, % at 25 µM | hit rate 0.99% among 340,000 | AID 493131, 2011;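 active = mean activation above about 17%, with every replicate also reaching it, limit read from the data, passing the limit was not always enough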
# Target sequence (P13346 whole entry, looked up): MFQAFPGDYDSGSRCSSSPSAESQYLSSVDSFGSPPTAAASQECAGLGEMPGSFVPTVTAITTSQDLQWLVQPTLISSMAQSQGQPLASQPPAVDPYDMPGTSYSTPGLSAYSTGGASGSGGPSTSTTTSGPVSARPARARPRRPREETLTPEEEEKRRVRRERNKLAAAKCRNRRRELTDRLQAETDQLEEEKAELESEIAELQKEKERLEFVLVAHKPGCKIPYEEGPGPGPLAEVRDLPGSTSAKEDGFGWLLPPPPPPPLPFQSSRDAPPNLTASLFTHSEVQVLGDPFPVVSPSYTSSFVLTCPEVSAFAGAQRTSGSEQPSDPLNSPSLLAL
# Rpn11 block: Rpn11 (PSMD14) deubiquitinase inhibitors, primary screen, biochemical, fluorescence polarization, uHTS; hit rate 0.59% among 360,000; 26S proteasome non-ATPase regulatory subunit 14 (Homo sapiens), O00487; human 26S proteasome, Ub4-pepOG fluorescence polarization; 20S core pre-blocked with epoxomicin; inhibition, % at 20 µM; AID 588493, 2011;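 active = inhibition at 20 µM, scaled to each plate's controls, above about 33%, limit read from the data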
# TPT1 inh: Candida albicans TPT1 enzyme inhibitors, primary screen, biochemical, fluorescence polarization | tRNA 2'-phosphotransferase TPT1 (Candida albicans SC5314) | recombinant caTPT1, FP RNA substrate dephosphorylation | inhibition, % at 5 µM | hit rate 0.81% among 300,000 | AID 1962, 2009;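 active = inhibition above the mean of all tested compounds plus 3 SD, set per screening campaign, cut at about 24% in these data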;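 also: plate controls were DMSO alone for no effect and ferristatin control at 100 nM for full effect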
# EBNA-1 inh: EBNA-1 DNA-binding inhibitors, primary screen, biochemical, fluorescence polarization; inhibition, % at 14.8 µM; hit rate 0.34% among 300,000; AID 1950, 2009; in the data active = inhibition above about 28%
# Rpn11 confirm: Rpn11 (PSMD14) deubiquitinase inhibitors, confirmation, biochemical, fluorescence polarization, single concentration | shares compounds with Rpn11 block | purified human 26S proteasome, Ub4-pepOG fluorescence polarization; proteasome pretreated with epoxomicin | inhibition, % at 20 µM | hit rate 29% among 1,900
# MMP-2 counter: MMP-2 enzyme inhibition, confirmation, counter-screen for RPN11 inhibitor project, biochemical, fluorescence, single concentration; inhibition, % at 20 µM; shares compounds with Rpn11 block; hit rate 4% among 1,900; AID 602330, 2012; recombinant MMP-2, FRET peptide cleavage fluorescence;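 also: human MMP-2 activated beforehand with APMA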
# Thrombin FP: bovine thrombin protease inhibition, confirmation, counter-screen for Rpn11 inhibitor project, biochemical, fluorescence polarization, single concentration; shares compounds with Rpn11 block; bovine thrombin cleavage of Ub4-pepOG; inhibition, % at 20 µM; hit rate 13% among 1,900; AID 602333, 2012;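 active = mean inhibition at least 40% at 20 µM, or signal 3 deviations below plate average, so some actives read negative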;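 also: plate controls were thrombin with DMSO for no effect and buffer wells lacking thrombin for full effect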
# The depositor's hits bear a star; · = no result shown. Rule as the data show it, unless noted: active = inhibition above about 40%; inactive = the rest.
SMILES,ZTA DNA inh,NR3A LBD binder,dFosB activator,Rpn11 block,TPT1 inh,EBNA-1 inh,Rpn11 confirm,MMP-2 counter,Thrombin FP
Cc1ccc(NC(=O)COC(=O)c2ccccc2Nc2ccccc2)cc1,5,-2,6,-3,2,9,·,·,·
CCC(=O)NC(c1cccs1)c1cc([N+](=O)[O-])c2cccnc2c1O (stereo unspecified),5,-8,-9,40*,0,1,48*,27,-20
COc1ccc(S(=O)(=O)N2CCCCCC2)cc1,-1,-1,-3,-2,-1,6,·,·,·
CC(CNC(=O)COC(=O)c1cccnc1Cl)c1ccccc1 (stereo unspecified),·,-2,8,-8,·,·,·,·,·
O=C(Nc1ccccc1)c1cnc2ccccc2n1,0,3,-4,128*,-3,0,-1,-19,-9
COc1cc(CC(NC(C)=O)C(=O)NC2CCN(S(=O)(=O)c3ccc(NC(C)=O)cc3)CC2)cc(OC)c1 (stereo unspecified),-6,0,-12,-6,0,-15,·,·,·
Cc1cc2nc(-c3ccc(SCC(=O)N4CCOCC4)nc3)[nH]c2cc1C,11,-1,11,4,-5,4,·,·,·
